Source: PubChem BioAssay (EPA / NIEHS)
Where “and” joins values, the source holds several entries; their conditions need not be identical. Equal entries are not always repeated. Calls of active or inactive are those of the source. Rule for the calls: active = hit-call score of the fitted dose curve at least 0.9, where 1 is the maximum; inactive = score below 0.9.

The molecules below were run on Plasminogen activator inhibitor-1 (PAI1), SERPINE1 (gene 5054) (assay: BSK_BE3C_PAI1: BioMAP Diversity Plus: BE3C Assay for Plasminogen activator inhibitor-1 (PAI1) Biomarker Activity (AID 2283037)). Details: primary human bronchial epithelial cells; actives raise or lower the signal.
Description: BSK_BE3C is a cell-based, multiplexed-readout assay that uses bronchial epithelial cell, a human lung primary cell, with measurements taken at 24 hours after chemical dosing in a 96-well plate.BSK_BE3C_PAI1 is an assay component measured in the BSK_BE3C assay. It measures PAI-1 antibody related to regulation of gene expression using ELISA technology.Data from the assay component BSK_BE3C_PAI1 was analyzed into 1 assay endpoint. This assay endpoint, BSK_BE3C_PAI1, was analyzed with bidirectional fitting relative to DMSO as the negative control and baseline of activity. Using a type of binding reporter, gain or loss-of-signal activity can be used to understand changes in the signaling as they relate to the gene SERPINE1. Furthermore, this assay endpoint can be referred to as a primary readout, because this assay has produced multiple assay endpoints where this one serves a signaling function. To generalize the intended target to other relatable targets, this assay endpoint is annotated to the cytokine intended target family, where the subfamily is plasmogen activator inhibitor.
The levels of cell surface (or secreted, indicated by the prefix "s") biomarker endpoints were measured by ELISA. Overt cytotoxicity to cells in confluent adherent cultures (all systems other than the BT system) was assessed by measuring total protein levels using sulforhodamine B (SRB) staining in parallel cultures at the time of biomarker measurements, indicated as SRB endpoints. For proliferation assays for adherent cell types, individual cell types are cultured at sub-confluence and relative cell numbers quantified by SRB staining at time points optimized for each system (48 h: 3C and CASM3C systems; 72 h: BT and HDF3CGF systems; 96 h: SAg system). SRB was performed by staining cells with 0.1% SRB after fixation with 10% TCA and reading wells at 560 nm.Viability and proliferation of PBMC (T cells) was quantified by Alamar Blue reduction for the SAg and BT systems. For PBMC viability (referred to as PBMC Cytotoxicity within the assay endpoint names), cells were plated (75,000/well in a 96-well plate) and then chemical samples added for 1 h before addition of activators, SEB and TSST-1 (20 ng/mL final concentration each). Cells were incubated for 90 h. Then, Alamar Blue (20 uL/well) (Invitrogen, Cat DAL1100) was added for 6 h, and the plates were read with a fluorescence microplate reader at 546/580 nm (excitation/emission). For PBMC proliferation, cells were plated and activated as above but incubated for only 16 h prior to addition of Alamar Blue. Plates were read after 6 h.
CCCCCCCCCCCCS was tested, and the outcome was “inactive”. With CC(=O)CCC=C(C)CCC=C(C)C the outcome was “inactive”. NC(=O)c1c(Cl)cccc1Cl was tested, and the outcome was “inactive”. With OCC(F)(OC(F)(F)C(F)(OC(F)(F)C(F)(F)C(F)(F)F)C(F)(F)F)C(F)(F)F (stereo not given) the outcome was “inactive”. C=C(C)C(N)=O was tested, and the outcome was “inactive”. With c1ccc(OCCOc2ccccc2)cc1 the outcome was “inactive”. In the case of CCCCOCCOCCO, the outcome is reported as “inactive”. In the case of CCOC(=O)CCCCCCCCC(=O)OCC, the outcome is reported as “inactive”. In the case of CC(C)CCCC(C)(C)O, the outcome is reported as “inactive”. With c1ccc2c(c1)-c1ccc3ccc4cccc5cc-2c1c3c45 the outcome was “inactive”. In the case of O=C1OC2(c3ccc(O)cc3Oc3cc(O)ccc32)c2ccccc21, the outcome is reported as “inactive”. CC(=O)c1ccc(C)cc1 was tested, and the outcome was “inactive”. With COC(=O)c1ccc(C(=O)OC)cc1 the outcome was “inactive”. CCn1cc(C(=O)O)c(=O)c2ccc(C)nc21 was tested, and the outcome was “inactive”. Nc1ccc(N)c([N+](=O)[O-])c1 was tested, and the outcome was “inactive”. In the case of c1ccc(Sc2ccccc2)cc1, the AC50 is reported as 28.1 µM (active). With O=S(=O)(O)C(F)(F)C(F)(F)OC(F)(F)C(F)(F)F the outcome was “inactive”. O=C(O)C(F)(F)C(F)(F)C(F)(F)C(F)(F)C(F)(F)C(F)(F)C(F)(F)C(F)F was tested, and the outcome was “inactive”. CC(C)(CO)CO was tested, and the outcome was “inactive”. For CC1=CC(C)C(C=O)C(C)C1 (stereo not given) (tested in a mixture with another compound), the outcome was “inactive”. In the case of C=C(C)C(=O)OCCC(F)(F)C(F)(F)C(F)(F)C(F)(F)C(F)(F)C(F)(F)C(F)(F)C(F)(F)F, the outcome is reported as “inactive”. In the case of CC=CC(=O)C1=C(C)C=CCC1(C)C, the outcome is reported as “inactive”. With CCOC(=O)C=Cc1ccccc1 the outcome was “inactive”. For C=C1CC/C=C(\C)CC[C@@H]2[C@@H]1CC2(C)C, the outcome was “inactive”. CC(=O)OCC=C(C)CCC=C(C)CCC=C(C)C was tested, and the AC50 was 0.016 µM (active). With COc1ccccc1NC(=O)CC(C)=O the outcome was “inactive”. For O=C(c1ccc(OCCN2CCCCC2)cc1)c1c(-c2ccc(O)cc2)sc2cc(O)ccc12, the AC50 was 22.4 µM (active). With C[C@]12CC[C@@H]3c4ccc(O)cc4CC[C@H]3[C@@H]1CC[C@@H]2O the outcome was “inactive”. In the case of CCCO[Si](OCCC)(OCCC)OCCC, the outcome is reported as “inactive”. With C#C[C@]1(O)CC[C@H]2[C@@H]3CCc4cc(O)ccc4[C@H]3CC[C@@]21C the outcome was “inactive”. In the case of CC/C(=C(\c1ccccc1)c1ccc(OCCN(C)C)cc1)c1ccccc1, the AC50 is reported as 11.5 µM (active) and 11.7 µM (active). O=S1(=O)CC(Cl)(Cl)C(Cl)(Cl)C1 was tested, and the AC50 was 1.61 µM (active). In the case of C=C(F)C(=O)OC(C(F)(F)F)C(F)(F)F, the outcome is reported as “inactive”. With CC(C)(C)c1cccc(O)c1 the outcome was “inactive”. With CC(C)Cc1ccc(C(C)C(=O)O)cc1 (stereo not given) the outcome was “inactive”. In the case of CCCCCCCCCC(=O)OCC, the outcome is reported as “inactive”. In the case of CCCCCCCC1CCCC1=O (stereo not given), the AC50 is reported as 36.6 µM (active). OCCN1CCOCC1 was tested, and the outcome was “inactive”. With CC1(C)[C@H](C=C(Cl)Cl)[C@H]1C(=O)OCc1cccc(Oc2ccccc2)c1 the outcome was “inactive”. C=CC(=O)OCC(CO)(COC(=O)C=C)COC(=O)C=C was tested, and the outcome was “inactive”.
